# Inconclusive results are not listed. Activity calls are given as the source filed them. Calls follow the shape of the dose curve; as a rule, active = well fitted inhibition curve with a large enough effect; inconclusive = small, poorly fitted or top-dose-only effect; inactive = flat fitted curve, though single readings scatter.
# Tested on: HACAT
# Experiment: qHTS assay to identify novel small-molecules to repurpose for Merkel cell carcinoma treatment (AID 1296009); also: nearly all actives have a fitted effect of over 60% in size
# Conditions: MCC and control cell lines, CellTiter-Glo viability, 72 h; series mostly up to 44.8 µM
# Procedure, shortened: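 Cell viability measured by CellTiter-Glo following 72 hr compound treatment at 37 degree celsius, with NPC and MIPE libraries tested in 8- and 11-point concentration series.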
row,Compound,outcome
1,CC12CCC(OC3OC(CO)C(O)C(OC4OC(CO)C(O)C(O)C4O)C3O)CC1=CCC1C2CCC2(C)/C(=C3/COC(=O)C3)CCC12O (configuration not stated),inactive [at 17.4 µM]
2,O=C(Nc1nc2ccccc2n1CCc1ccccc1)c1ccccc1,inactive
3,Cc1cc(OCc2nc(-c3ccccc3Cl)cs2)ccc1OCC(=O)O,inactive
4,CN(C)C(=O)NC1CCC(CCN2CCN(c3cccc(Cl)c3Cl)CC2)CC1 (configuration not stated),inactive [at 9.27 µM]
5,CC(C)c1cccc2c(-c3ccccc3)cc(-c3ccc(-c4ccc(C(=O)O)cc4)[nH]3)nc12,inactive
6,C=C1CCC[C@]2(C)CC[C@@H](C(=C)C(=O)O)[C@H](O)[C@@H]12,inactive
7,CC(C)=C/C=C\[C@H](C)[C@H]1CC[C@]2(C)C[C@@H]3C(C)=CC(=O)C3/C(CO)=C\C[C@@H]12 (some centres not stated),inactive
8,OCC1OC(Oc2cc(O)cc(/C=C/c3ccc(O)cc3)c2)C(O)C(O)C1O (configuration not stated),inactive
9,C[C@@H]1CCN(C(=O)N2CCCC2)C[C@@H]1N(C)c1ncnc2[nH]ccc12,inactive
10,COC(=O)C1=CO[C@@H](O[C@@H]2O[C@H](CO)[C@@H](O)[C@H](O)[C@H]2O)C2C1C(=O)C[C@H]2C (some centres not stated),inactive
11,CN1C2CCC1CC(OC(=O)[C@H](CO)c1ccccc1)C2 (some centres not stated),inactive
12,C/C=C/c1ccc2c(c1)[C@@H](C)[C@H](c1ccc(O)cc1)O2,inactive
